Measured values published in PubChem BioAssay (EPA / NIEHS).
Results filed as inconclusive are left out. A structure can be active in one record and inactive in another. Calls of active or inactive are those of the source. The calls were made as follows, unless noted: active = hit-call score of the fitted dose curve at least 0.9, where 1 is the maximum; inconclusive = response in the unintended direction; inactive = score below 0.9.

What was measured:
[1] = read-out: Cellular tumor antigen p53 (Homo sapiens) (UniProt P04637); experiment: LTEA_HepaRG_TP53: Life Technologies and Expression Analysis (LTEA) Assay for Tumor Protein P53 (TP53) using HepaRG (AID 2283537; active = hit-call score of the fitted dose curve at least 0.9, where 1 is the maximum; inactive = score below 0.9); conditions: mRNA level, 48 h; actives raise or lower the signal
Outline: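 TP53 transcript measured by qRT-PCR, normalized to three housekeeping genes, after 48 h treatment of human HepaRG cultures with chemicals from 100 uM downward in half-log steps (0.5% DMSO vehicle, serum-free induction medium). Up- or down-regulation fitted against DMSO.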

[2] = read-out: UDP glucuronosyltransferase (UGT1A1), UGT1A1 (gene 54658); experiment: LTEA_HepaRG_UGT1A1: Life Technologies and Expression Analysis (LTEA) Assay for UDP glucuronosyltransferase (UGT1A1) using HepaRG (AID 2283538; active = hit-call score of the fitted dose curve at least 0.9, where 1 is the maximum; inactive = score below 0.9); conditions: mRNA level, 48 h; actives raise or lower the signal
Outline: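 HepaRG cells, 0.5% DMSO vehicle, 48 h exposure in serum-free induction medium to 8-point half-log series topping at 100 uM, in duplicate. UGT1A1 mRNA by Fluidigm qRT-PCR, normalized to ACTB/GAPDH/POLR2A; bidirectional fit versus DMSO.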

[3] = read-out: UDP glucuronosyltransferase (UGT1A6), UGT1A6 (gene 54578); experiment: LTEA_HepaRG_UGT1A6: Life Technologies and Expression Analysis (LTEA) Assay for UDP glucuronosyltransferase (UGT1A6) using HepaRG (AID 2283539; active = hit-call score of the fitted dose curve at least 0.9, where 1 is the maximum; inactive = score below 0.9); conditions: mRNA level, 48 h; actives raise or lower the signal
Outline: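 Human HepaRG cells were dosed for 48 h in serum-free induction medium with 0.5% DMSO vehicle, eight-point half-log series from 100 uM, in duplicate. UGT1A6 mRNA was measured by qRT-PCR, normalized to ACTB, GAPDH, POLR2A, and fitted bidirectionally against DMSO.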

[4] = read-out: X-box binding protein 1 (XBP1), XBP1 (gene 7494); experiment: LTEA_HepaRG_XBP1: Life Technologies and Expression Analysis (LTEA) Assay for X-box binding protein 1 (XBP1) using HepaRG (AID 2283540; active = hit-call score of the fitted dose curve at least 0.9, where 1 is the maximum; inactive = score below 0.9); conditions: mRNA level, 48 h; actives raise or lower the signal
Outline: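 Differentiated human HepaRG cells in serum-free induction medium were exposed in duplicate for 48 h to eight half-log concentrations up to 100 uM in 0.5% DMSO. XBP1 mRNA was quantified by qRT-PCR, normalised to ACTB, GAPDH and POLR2A, with bidirectional fitting against DMSO.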

[5] = LTEA_HepaRG_LDH_cytotoxicity: Cytotoxicity Assessment in the Life Technologies and Expression Analysis (LTEA) Assay (AID 2283563)
Outline: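 Differentiated human HepaRG cells, plated 48 h beforehand, were switched to serum-free induction medium and exposed for 48 h to eight half-log concentrations (top 100 uM) in 0.5% DMSO. LDH was measured in spent medium; activity was fitted relative to DMSO vehicle.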

[6] = ATG_XTT_Cytotoxicity: Cytotoxicity Assessment in the Attagene TRANS-FACTORIAL HepG2 Assay (AID 2283584)
Outline: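 HepG2 human liver cells, transiently transfected with multiple GAL4-UAS reporter units, were dosed and read at 24 h by XTT as cell number. Loss of signal was fitted relative to DMSO negative control baseline.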

[7] = TOX21_p53_BLA_p2_viability: Viability Assessment in the Tox21 HCT-116 p53 Agonism Beta-lactamase Assay, Phase 2 (AID 2283591);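 also: compound exposure lasted 16 h at 37 °C; actives lower the ATP signal meaning cytotoxicity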
Outline: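 Cytotoxicity readout: CellTiter-Glo ATP luminescence, 30 min at room temperature, after the beta-lactamase read. Cells were HCT116 exposed 16 h at 37C to compounds pin-transferred at 217-fold dilution from DMSO stocks.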

[8] = target: Cellular tumor antigen p53 (Homo sapiens) (UniProt P04637); experiment: TOX21_p53_BLA_p2_ratio: Tox21 HCT-116 p53 Agonism Beta-lactamase Assay, Ratio, Phase 2 (AID 2283592)
Sequence of Cellular tumor antigen p53 (Homo sapiens) (P04637 whole entry, looked up): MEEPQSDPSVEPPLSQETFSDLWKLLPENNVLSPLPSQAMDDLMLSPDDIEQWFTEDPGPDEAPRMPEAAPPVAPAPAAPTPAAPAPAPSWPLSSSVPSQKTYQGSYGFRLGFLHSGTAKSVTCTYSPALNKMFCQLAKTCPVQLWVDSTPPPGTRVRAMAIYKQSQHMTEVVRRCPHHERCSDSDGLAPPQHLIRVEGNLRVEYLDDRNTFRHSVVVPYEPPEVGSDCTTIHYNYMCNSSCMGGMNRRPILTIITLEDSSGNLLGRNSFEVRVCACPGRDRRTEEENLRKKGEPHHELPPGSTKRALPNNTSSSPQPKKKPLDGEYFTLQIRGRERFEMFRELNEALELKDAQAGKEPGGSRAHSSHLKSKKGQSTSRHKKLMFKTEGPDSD
Outline: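 HCT116 cells carrying a p53-responsive beta-lactamase reporter were plated, incubated 5 h at 37C, then dosed with compounds in DMSO (217-fold dilution) for 16 h. CCF4-AM substrate was added for 2 h at room temperature; the 460/530 nm emission ratio gave gain-of-signal activity relative to DMSO.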

[9] = TOX21_p53_BLA_p3_viability: Viability Assessment in the Tox21 HCT-116 p53 Agonism Beta-lactamase Assay, Phase 3 (AID 2283593);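 also: cells exposed to compound for 16 h before reading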
Outline: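 Cellular ATP was quantified by CellTiter-Glo luminescence, read after 30 min at room temperature. Beforehand, HCT116 cells (4000/well) received compound 5 h post-seeding, 217-fold diluted from DMSO, then incubated 16 h at 37C.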

[10] = target: Cellular tumor antigen p53 (Homo sapiens) (UniProt P04637); experiment: TOX21_p53_BLA_p5_ratio: Tox21 HCT-116 p53 Agonism Beta-lactamase Assay, Ratio, Phase 5 (AID 2283599)
Outline: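 Beta-lactamase reporter ratio (blue 460 nm over green 530 nm, 405 nm excitation) after 2 h CCF4-AM loading, in HCT-116 cells exposed 16 h at 37 C to compounds pinned at 217-fold dilution. Increases relative to DMSO baseline scored.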

[11] = target: Cellular tumor antigen p53 (Homo sapiens) (UniProt P04637); experiment: TOX21_p53_BLA_p4_ratio: Tox21 HCT-116 p53 Agonism Beta-lactamase Assay, Ratio, Phase 4 (AID 2283601)
Outline: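 Signal is the blue/green (460nm/530nm) ratio of cleaved versus uncleaved CCF4-AM substrate, read after 2 h substrate loading. Cells were HCT116 carrying the p53-responsive beta-lactamase reporter, dosed 16 h at 37C, 5% CO2; CellTiter-Glo measured in parallel.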

[12] = Tanguay_ZF_120hpf_YSE_legacy: (Legacy) Oregon State University Tanguay Lab 120 Hour Post-fertilization zebrafish Assay for Yolk Sac Edema (AID 2283634)
Outline: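 Tropical 5D wild-type embryos, dechorionated with pronase at 4 hpf, were exposed singly from 6 hpf to 120 hpf under static, sealed, dark conditions at 28C with 0.64% DMSO final. Yolk sac edema was scored present/absent by brightfield microscopy.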

[13] = Tanguay_ZF_120hpf_AXIS_legacy: (Legacy) Oregon State University Tanguay Lab 120 Hour Post-fertilization zebrafish Assay for Body Axis Malformation (AID 2283635);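 as to AC50: potency for an increased fraction of larvae scored with body axis malformation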
Outline: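 Tropical 5D wild-type zebrafish embryos, dechorionated with pronase at 4 hpf, were placed singly in wells at 6 hpf and exposed statically to test chemical (0.64% DMSO final) at 28C until 120 hpf, then scored by brightfield for body axis defects.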

[14] = Tanguay_ZF_120hpf_EYE_legacy: (Legacy) Oregon State University Tanguay Lab 120 Hour Post-fertilization zebrafish Assay for Eye Malformation (AID 2283636)
Outline: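 Read-out is binary presence or absence of eye malformation, scored by brightfield microscopy at 120 hpf. Single larvae were exposed from 6 hpf in embryo medium containing 0.64% DMSO, with DMSO as baseline.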

[15] = Tanguay_ZF_120hpf_JAW_legacy: (Legacy) Oregon State University Tanguay Lab 120 Hour Post-fertilization zebrafish Assay for Jaw Malformation (AID 2283638);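 as to AC50: active means more embryos with jaw malformation than DMSO controls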
Outline: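 Tropical 5D wild-type embryos, dechorionated with pronase at 4 hpf, were placed singly per well at 6 hpf and statically exposed at 28C until 120 hpf (0.64% DMSO final). Jaw malformation scored as present/absent by brightfield microscopy at 120 hpf, analyzed relative to DMSO.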

[16] = target: Cellular tumor antigen p53 (Homo sapiens) (UniProt P04637); experiment: TOX21_p53_BLA_p3_ratio: Tox21 HCT-116 p53 Agonism Beta-lactamase Assay, Ratio, Phase 3 (AID 2283596)
Outline: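 HCT116 p53-bla cells (4000/well) given compound in DMSO (217-fold dilution) after 5 h, incubated 16 h at 37C. CCF4-AM substrate 2 h at room temperature; 460/530 nm emission ratio, gain fitted against DMSO.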

[17] = TOX21_p53_BLA_p4_viability: Viability Assessment in the Tox21 HCT-116 p53 Agonism Beta-lactamase Assay, Phase 4 (AID 2283597);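 also: hits lower the luminescence signal meaning cytotoxicity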
Outline: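 HCT116 p53-bla cells (4000/well) rested 5 h at 37C, then received compounds in DMSO (217-fold dilution) for 16 h at 37C, 5% CO2. CellTiter-Glo was added after the CCF4-AM read, and luminescence was read after 30 min at room temperature.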

[18] = TOX21_p53_BLA_p5_viability: Viability Assessment in the Tox21 HCT-116 p53 Agonism Beta-lactamase Assay, Phase 5 (AID 2283600)
Outline: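 Cells were plated at 4000/well, rested 5 h at 37C, then given compounds in DMSO (217-fold dilution) for 16 h at 37C, 5% CO2. Following the CCF4-AM beta-lactamase read, CellTiter-Glo was added and luminescence was read after 30 min at room temperature.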

[19] = Tanguay_ZF_120hpf_MORT_legacy: (Legacy) Oregon State University Tanguay Lab 120 Hour Post-fertilization zebrafish Assay for Mortality (AID 2283633);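 also: fitted as increase in binary mortality versus DMSO negative control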
Outline: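 Dechorionated Tropical 5D wild-type zebrafish embryos, one per well from 6 hpf, were statically exposed at 28C in the dark until 120 hpf (0.64% DMSO final). Mortality was scored as present/absent by brightfield microscopy, fitted positively versus DMSO.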

With `CCCCCCCCCCCCc1ccccc1` the outcome [1] was “inactive”, the outcome [2] was “inactive” and the outcome [3] was “inactive”. For the same molecule, the outcome [4] was “inactive”, the outcome [5] was “inactive” and the outcome [6] was “inactive”. For the same molecule, the outcome [7] was “inactive”, the outcome [8] was “inactive” and the outcome [9] was “inactive”. For the same molecule, the outcome [10] was “inactive”, the outcome [11] was “inactive” and the outcome [12] was “inactive”. For the same molecule, the outcome [13] was “inactive”, the outcome [14] was “inactive” and the outcome [15] was “inactive”.
For `Nc1ccc(Nc2ccccc2)cc1`, the outcome [1] was “inactive”, the AC50 [2] was 50 µM (active) and the outcome [3] was “inactive”. The outcome [4] was “inactive”, the outcome [5] was “inactive” and the outcome [7] was “inactive”. The AC50 [8] was 86 µM (active), the outcome [8] was “inactive” and the outcome [9] was “inactive”. For the same molecule, the outcome [16] was “inactive”, the outcome [17] was “inactive” and the outcome [10] was “inactive”. The outcome [18] was “inactive”, the outcome [11] was “inactive” and the AC50 [19] was 33.2 µM (active). For the same molecule, the AC50 [13] was 43.8 µM (active), the AC50 [14] was 45.8 µM (active) and the AC50 [15] was 27.2 µM (active).
In the case of `CCCCC(CC)COC(=O)CCCCCCCCC(=O)OCC(CC)CCCC` (centres undefined), the outcome [6] is reported as “inactive”.
